Hits are enriched below; roughly 1.6% of the tested compounds scored in any of these assays.
p53ts 39C kill = qHTS Screen for Compounds that Selectively Target Cancer Cells with p53 Mutations: Cytotoxicity of p53ts Cells at the Nonpermissive Temperature; Potency, µM (doses to about 46.1 µM), inactives show at the highest dose activity change, negative = cell killing, usual class: cytotoxic; H1299-p53A138V viability at 39C, ATP luminescence, 24 h; actives 1.5% (n = 130,000); further: on the % scale 0 is the no-effect control and ±100 the full control effect; nearly all actives have a fitted effect of over 55% in size
Imprint erasure = qHTS Assay for Compounds that Induce Erasure of Genomic Imprints; actives 0.02% (n = 110,000); Potency, µM (doses to about 60.7 µM), inactives show at the top dose activity change, positive = activation, actives largely listed as activators; mouse ES Peg3-LacZ reporter, beta-gal luminescence, 40 h; AID 1948, 2009
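Each well holds 300 Peg3LacZ-Neo (maternal) female ES cells incubated 40 h at 37C, 5% CO2. LacZ is measured by BetaGlo luminescence, with AC50 and maximum efficacy derived from dose-response curves.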
p53ts 32C tox = qHTS Screen for Compounds that Selectively Target Cancer Cells with p53 Mutations: Cytotoxicity of p53ts Cells at the Permissive Temperature. actives 0.93% (n = 130,000). H1299-p53A138V at 32C, ATP luminescence viability, 24 h. AID 924, 2007. Potency, µM (titrated, usually from 46.1 µM), without a hit: top-dose activity change, negative = cytotoxicity, usual class: cytotoxic;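 further: 0% = DMSO and -100% = full killing by reference compound; nearly all actives have a fitted effect of over 55% in size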
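Viability by ATPlite luminescence after 24 h compound treatment (up to 46 uM) at the permissive 32C. Cells are H1299 carrying p53 A138V. Scale runs from DMSO basal to 100 uM tamoxifen as full kill; AC50 from Hill fits.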
The depositor's hits bear a star; ? = inconclusive; / = no result given; [ ] = remark or other dose. The call rests on the fitted dose curve; in most records, active means well fitted curve in the direction sought with a large enough effect; inconclusive means small, poorly fitted or top-dose-only effect, or another doubt; inactive means no such curve, though single readings can be large; an effect the other way counts as inactive or inconclusive. Potency means the concentration at half of the fitted maximal effect.

SMILES	p53ts 39C kill	Imprint erasure	p53ts 32C tox
Cc1ccc(S(=O)Cc2nc(-c3ccc(C(=O)NC(C)c4ccccc4)cc3)oc2C)cc1 (centres undefined)	39%	-9%[10.9 µM]	-1%
Cc1ccc2cc3cc(C(=O)N4CCN(c5ccccc5)CC4)oc3nc2c1	-12%	29%[10.9 µM]	4%
COc1ccc(/C=C2\SC(=N)N(c3nccs3)C2=O)cc1OC	14µM*	/	?
COc1ccc(-c2cc(=O)c3ccccc3[nH]2)cc1	/	-33%[97.3 µM]	/
COc1cccc2sc(N(C)c3ccccc3)nc12	13µM*	-64%	10µM*
Fc1ccc(-c2nc3n(n2)Cc2ccccc2-3)cc1	?	-94%	16µM*
CCOC(=O)C1(Nc2nccs2)Sc2ccccc2NC1=O (centres undefined)	-8%	-19%	16%
O=C(Nc1cccc(Br)c1)N1CCC(CN2CCCCC2)CC1	/	/	0%
COc1ccc(OCc2cccc(C(=O)O)c2)cc1	5µM*	-90%	6.3µM*
Cc1cc(C)c2c(=O)cc(CSCC(=O)Nc3ccccc3Cl)[nH]c2c1	-18%	6%[10.9 µM]	-5%
CCN1CCN(Cc2ccc(NC(=O)Nc3ccccc3Cl)cc2)CC1	7.9µM*	-16%	10µM*
CCCc1cc2c(n1Cc1cc(F)cc(F)c1)C(C)C1CN(C(=O)c3ccccc3)C(C)(C(=O)OC)C21 (centres undefined)	1%	-12%	16%
CC(=O)Nc1ccc(NC(=O)c2nc(S(=O)(=O)Cc3ccc(F)cc3)ncc2Cl)cc1	10µM*	-37%[10.9 µM]	-18%
COc1cc2c(cc1OC)CN(C(=O)CC1CC3CCC1C3)CC2 (centres undefined)	13µM*	-66%	10µM*
CC1=C(C(=O)OC2CCCCCC2)C(c2cccc(Cl)c2)CC(=O)N1 (centres undefined)	20µM*	-13%[10.9 µM]	-19%
CCCCc1ccc(-n2nc3ccc(NC(=O)c4cc5ccccc5o4)cc3n2)cc1	23%	-3%[10.9 µM]	-2%
COc1ccc(/C=C/C(=O)Nc2sc(C)c(C)c2C(=O)O)cc1	13%	-12%[10.9 µM]	2.5µM*
COc1ccccc1N1C(=O)N(C(C)=O)C2C1Nc1ccccc1N2C (centres undefined)	?	-10%	?
COC(=O)C1C(=O)c2c([nH]c(C(=O)OCC3CCCO3)c2C)CC1C (centres undefined)	?	-18%	13µM*
Cc1ccc(CN2C(=O)C(=O)c3cc(Br)cc(C)c32)cc1	10µM*	-23%[10.9 µM]	?
CCN(CC)S(=O)(=O)c1ccc2c(c1)N(CC(=O)N1CCN(c3cccc(C)c3C)CC1)C(=O)CO2	-19%	-16%[10.9 µM]	5%
Cc1ccc(NC(=O)NCC2CCN(Cc3cccc(Cl)c3)CC2)cc1Cl	16µM*	-19%[10.9 µM]	-18%
COc1ccc2c(c1)CCc1c(C(=O)Nc3cnn(Cc4ccc(Cl)cc4Cl)c3)noc1-2	-30%	-6%[10.9 µM]	-11%
CCCCN(C)CCNC(=O)c1cc(-c2ccc(Cl)s2)nc2ccccc12	13µM*	-9%[10.9 µM]	7%
O=C(NCCc1ccccc1)C(=O)NCC(c1cccs1)S(=O)(=O)c1cccs1 (centres undefined)	-28%	-14%[10.9 µM]	-1%
SMILES	p53ts 39C kill	Imprint erasure	p53ts 32C tox
CCNC(=O)C1CCN(Cc2cc3ccccc3n2Cc2ccc(C)cc2)CC1	-17%	-13%[10.9 µM]	10%
Cc1cnc(NC(=O)CSc2nnc(COc3c(C)cccc3C)o2)s1	4%	8%	-8%
COC(=O)CN1C(=O)CSc2ccc(S(=O)(=O)Nc3cccc(C)c3C)cc21	-5%	5%[10.9 µM]	1%
CCc1ccc(C(=O)COC(=O)C(Cc2c[nH]c3ccccc23)NC(=O)c2ccc(Br)cc2)cc1 (centres undefined)	-9%	-4%[10.9 µM]	9%
COc1cc(-c2oc3cc(O)ccc3c(=O)c2O)ccc1O	21%	-45%	43%
O=C(NCC(c1ccco1)S(=O)(=O)c1cccs1)c1ccc(F)c(F)c1 (centres undefined)	4%	-6%[10.9 µM]	-2%
COc1ccc(-c2nnc(Nc3nc4c(OC)cccc4s3)o2)cc1	13µM*	-19%	?
CC1=C(c2ccc(F)cc2)S(=O)(=O)N=C1N1CCC(C(=O)NCCc2ccccc2)CC1	-11%	11%[10.9 µM]	5%
CCCCCNC(=O)c1cc2c(=O)n3ccccc3nc2n1C	-14%	-14%[10.9 µM]	-2%
Cc1ccc(NC(=O)CSc2nc3ccccc3c3nc(CCc4c(C)n[nH]c4C)nn23)c(C)c1	1%	-10%[10.9 µM]	7%
COc1ccc(C(=O)Nc2ccc3c(c2)nc2n3CCSC2)cc1	6.3µM*	-13%	5µM*
O=C(Nc1ccc(CN2CCOCC2)cc1)c1ccccc1F	-19%	/	?
CC(C)[C@H]1c2ccc(F)cc2CC[C@@]1(CCN(C)CCCc1nc2ccccc2[nH]1)OC(=O)C1CC1	/	-37%	/
Cc1noc(C)c1COC(=O)c1ccc(-c2nc3ccccc3s2)s1	-25%	-24%	-9%
COc1cccc(-c2cncnc2NC2CCNCC2)c1	-6%	-19%	-1%
COc1ccc(C)cc1S(=O)(=O)Nc1cccc(-c2ccc(N3CCC(C)CC3)nn2)c1	?	-6%[10.9 µM]	-12%
CCCCCn1c(=N)n(CC(O)COc2cccc(C)c2)c2ccccc21 (centres undefined)	10µM*	-16%[10.9 µM]	?
Cc1oc(-c2ccc(Cl)cc2)nc1CN1CCCC(C(=O)NCCc2ccccc2)C1 (centres undefined)	?	-12%[10.9 µM]	-13%
O=C(CCS(=O)(=O)c1nc(-c2ccc3c(c2)OCO3)cc(C(F)(F)F)n1)Nc1ccccc1C(F)(F)F	7.9µM*	4%[10.9 µM]	?
COC(=O)C1C(O)CC[C@@H]2CN3CCc4c([nH]c5ccccc45)C3C[C@@H]12 (some centres undefined)	7%	11%	3%
CC(=O)N[C@@H](C(=O)O)C(C)(C)SN=O	7%	-2%	7%
CN(C(=O)c1ccc2c(c1)N(Cc1ccccc1F)C(=O)c1ccccc1S2(=O)=O)C1CCCCC1	-13%	19%[10.9 µM]	28%
COc1ccc(-c2cn3c(n2)sc2cc(C(=O)NCc4ccccc4)ccc23)cc1	?	-9%[10.9 µM]	-7%
CCCCCCC/C=C\CCCCCCCCC(=O)O	11%	-11%	-5%
Cc1cc(C)cc(NS(=O)(=O)c2ccc3[nH]cc(C(=O)NCc4ccco4)c(=O)c3c2)c1	2µM*	-26%	?
SMILES	p53ts 39C kill	Imprint erasure	p53ts 32C tox
COc1ccc(Nc2ccc3c(c2)=NC2(CCCCC2)[N+]=3[O-])cc1	6.3µM*	-30%	5µM*
Cc1ccc(C(=O)C2CCNCC2)cc1	-7%	-48%	-9%
O=C(COc1ccc([N+](=O)[O-])cc1)NCC1(N2CCOCC2)CCCCC1	6%	-4%[10.9 µM]	-1%
Cc1cc(C)cc(NC(=O)CCCc2nc(-c3ccco3)no2)c1	20%	-13%[10.9 µM]	6%
CC(C)OCCCNC(=O)CSc1c2c(nc3ccc(Cl)cc13)CCCC2	?	-4%[10.9 µM]	13µM*
COc1cccc(OCc2nc3ccccc3n2Cc2ccccc2C)c1	?	-7%[10.9 µM]	6%
CCOC(=O)c1ccc(NC(=O)CN2C(=O)c3cccnc3Oc3ccc(Cl)cc32)cc1	/	/	24%
CC(C)Oc1ccc(CNC(=O)c2ccc(CN3CC(=O)N4CCCCC4C3=O)cc2)cc1 (centres undefined)	/	/	1%

Source: PubChem BioAssay (National Center for Advancing Translational Sciences (NCATS))
